# Test results from the supplement of paper PMC8387472.
# Where a name gives a salt, the structure may show the parent alone. ± gives the standard deviation of the averaged measurements.
# System: mESC LDLR-Dup GFP reporter (SpCas9 MH-deletion repair)
# Assay: fraction of GFP+ cells relative to DMSO control (fold change); higher = more MH-deletion repair to in-frame LDLR (or more editing)
# Details: 2 µM; 7 days post-transfection
row,Structure (SMILES),fraction of GFP+ cells
1,"C[C@@H](CN1CC(=O)NC(=O)C1)N1CC(=O)NC(=O)C1 [Dexrazoxane HCl (ICRF-187, ADR-529)]",1.05 ± 0.24
2,O=c1cc(N2CCOCC2)oc2c(-c3cccc4c3sc3ccccc34)cccc12,0.732 ± 0.4
3,Nc1nc2[nH]cc(CCc3ccc(C(=O)N[C@@H](CCC(=O)O)C(=O)O)cc3)c2c(=O)[nH]1 [Pemetrexed Disodium Hydrate],1.69 ± 0.34
4,Cc1c(C)c2c(c(C)c1O)CCC(C)(COc1ccc(CC3SC(=O)NC3=O)cc1)O2 (stereo not drawn) [Troglitazone (CS-045)],1.34 ± 0.24
5,Nc1nc(F)nc2c1ncn2[C@@H]1O[C@H](CO)[C@@H](O)[C@@H]1O [Fludarabine],0.867 ± 0.35
6,CCN1/C(=C/C(C)=O)Sc2ccc(OC)cc21,0.802 ± 0.095
7,C=C1CC[C@H](O)C/C1=C/C=C1\CCC[C@]2(C)[C@@H]([C@H](C)/C=C/[C@H](C)C(C)C)CC[C@@H]12 [Vitamin D2],1.43 ± 0.26
8,Cn1c(=O)cc(C(=O)Nc2ccc3c(c2)OCCO3)c2ccccc21,0.931 ± 0.27
9,Nc1[nH]cnc2ncnc1-2 [Adenine sulfate],1.1 ± 0.025
10,O=C(Nc1ccccc1-c1cn2c(CN3CC[C@@H](O)C3)csc2n1)c1ccc2ccccc2c1,1.45 ± 0.4
11,CSc1nc2cc(Cl)c(Oc3cccc(Cl)c3Cl)cc2[nH]1 [Triclabendazole],1.67 ± 0.26
12,CC1CCc2cc(F)cc3c(=O)c(C(=O)O)cn1c23 (stereo not drawn) [Flumequine],0.977 ± 0.12
13,CCCCCCCCCC(=O)N[C@@H](Cc1c[nH]c2ccccc12)C(=O)N[C@H](CC(N)=O)C(=O)N[C@@H](CC(=O)O)C(=O)N[C@@H]1C(=O)NCC(=O)N[C@@H](CCCN)C(=O)N[C@@H](CC(=O)O)C(=O)N[C@H](C)C(=O)N[C@@H](CC(=O)O)C(=O)NCC(=O)N[C@H](CO)C(=O)N[C@@H]([C@H](C)CC(=O)O)C(=O)N[C@@H](CC(=O)c2ccccc2N)C(=O)O[C@@H]1C [Daptomycin],1.25 ± 0.27
14,CSc1ccc(C(=O)/C=C/c2cc(C)c(OC(C)(C)C(=O)O)c(C)c2)cc1 [Elafibranor],1.63 ± 0.59
15,Nc1nc(NC2CC2)cc(-c2cccc(Cl)c2Cl)n1,0.918 ± 0.2
16,Cc1ccc(S(=O)(=O)c2ccc([N+](=O)[O-])o2)cc1,1.39 ± 0.46
17,Nc1ncnc2c1ncn2[C@@H]1O[C@H](CO)[C@@H](O)[C@H]1O [Adenosine],1.04 ± 0.13

row,Structure (SMILES),fraction of GFP+ cells
1,COc1c(N2CCNC(C)C2)c(F)cc2c(=O)c(C(=O)O)cn(C3CC3)c12 (stereo not drawn) [Gatifloxacin],0.995 ± 0.12
2,Cc1n[nH]c2ncc(C(=O)N3CCC[C@H]3c3ccc(Cl)cc3)cc12,1.35 ± 0.069
3,Cc1nc(N(C)C(=O)Cc2ccc(-c3ccccn3)cc2)sc1S(N)(=O)=O [Pritelivir (BAY 57-1293)],1.01 ± 0.22
4,CO[C@@H]1[C@@H](OC(N)=O)[C@@H](O)[C@H](Oc2ccc3c(O)c(NC(=O)c4ccc(O)c(CC=C(C)C)c4)c(=O)oc3c2C)OC1(C)C [Novobiocin Sodium],1.09 ± 0.072
5,Cc1nc(-c2cccnc2)sc1C(=O)Nc1ccccc1-c1cn2c(CN3CCOCC3)csc2n1,1.34 ± 0.54
6,NC(=O)c1ccccn1 [Picolinamide],1.08 ± 0.046
7,NC1CCN(c2c(F)cc3c(=O)c(C(=O)O)cn(C4CC4)c3c2Cl)C1 (stereo not drawn) [Clinafloxacin],0.685 ± 0.25
8,CN(C)/N=N/c1[nH]cnc1C(N)=O [Dacarbazine],1.01 ± 0.49
9,O=C(Nc1ccncc1)c1cc([N+](=O)[O-])ccc1Cl,1.74 ± 0.44
10,C[C@@H]1COCCN1c1cc(C2([S@](C)(=N)=O)CC2)nc(-c2cc[nH]c3nccc2-3)n1,0.429 ± 0.24
11,CC(C)(O)[C@@H]1CC[C@](C)([C@H]2[C@@H](O)C[C@@]3(C)[C@@H]4C[C@H](O)[C@H]5C(C)(C)[C@@H](O)CC[C@@]56C[C@@]46CC[C@]23C)O1 [Cycloastragenol],0.966 ± 0.08
12,CC(C)(Oc1ccc(C2CC2(Cl)Cl)cc1)C(=O)O (stereo not drawn) [Ciprofibrate],1.74 ± 0.1
13,CC(C(=O)Nc1cccc(/N=C/c2c(O)ccc3ccccc23)c1)c1ccccc1 (stereo not drawn) [Salermide],0.987 ± 0.56
14,CN(N=O)C(=O)NC1C(O)OC(CO)C(O)C1O (stereo not drawn) [Streptozotocin (STZ)],2.1 ± 0.29
15,CCCCCOC(=O)Nc1nc(=O)n([C@@H]2O[C@H](C)[C@@H](O)[C@H]2O)cc1F [Capecitabine],0.922 ± 0.39
16,O=C(O)[C@]1(Cc2cccc(Nc3nccs3)n2)CC[C@@H](Oc2cccc(Cl)c2F)CC1,1.82 ± 0.2
